In PubChem BioAssay AID939 (National Center for Advancing Translational Sciences (NCATS), 2007) one finds max response data, which are given here for 30 compounds.

Inconclusive results are not listed.

The experiment in a line: Confirmation Concentration-Response Assay for Agonists of the Thyroid Stimulating Hormone Receptor. Further: reference of the scale not given here. To be noted: HEK293 TSHR-CNG cells, membrane potential dye, cAMP; measured here: parental HEK293 counter-screen max. The method in brief: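 A cyclic nucleotide gated channel serves as cAMP sensor in HEK 293 cells stably carrying TSHR, with depolarization detected by fluorescent dye at 590 nm after 30 min compound. Parental cells lacking TSHR run alongside.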
As for `CC1(C)c2ccccc2N2CCC(=O)NC21/C=C/c1ccco1` (stereo not given), the max response was 13.4%. Regarding `Cc1ccccc1NC(=O)CSc1nnc(-c2ccoc2C)n1CCc1ccccc1`, the max response stood at 20.3%. With `O=C(CN(Cc1ccc(F)cc1)S(=O)(=O)c1ccccc1)N1CCCCC1`, the max response is -6.59%. As to `O=C(C1COc2ccccc2O1)N1CCCC1` (stereo not given), the max response was -1.94%.

Turning to `O=C1c2ccccc2C(=O)N1Cc1nc(-c2ccccc2)no1`, the max response was 21.1%. `Cc1nn(-c2ccccc2)c(N2CCCC2)c1/C=N/n1cnc2scc(-c3ccccc3)c2c1=O`: the max response was 16.6%. With `Cc1cc(SCNC(=O)c2ccccc2)ncn1` the figure was -2.72%; with `Cc1cc(C)nc(N(C#N)CC(=O)N2CCC(C(N)=O)CC2)n1`, -13.4%; with `NC(=O)c1nsc(C(=O)N(CC(=O)NCc2ccc3c(c2)OCO3)C2CCCCC2)c1N`, 8.82%. With `Cc1ccc(-n2nc(-c3ccc(N)cc3)cc2N)cc1` the figure was -8.96%; with `c1ccc(-n2cnc3cc(NCc4ccncc4)ccc32)cc1`, 1.12%; with `CCc1ccccc1NC1=NCC(=O)N1Cc1ccc(OC)cc1`, -6.12%.

Take `Oc1ccccc1-c1cc(C(F)(F)C(F)F)nc(-c2ccccc2)n1`: the max response came to 3.44%. Under `CC1(C)c2ccccc2N2CC(=O)NC21/C=C/c1ccco1` (stereo not given) stands 9.74%; under `CN1C(=O)C2C=CC1C1C(=O)N(c3ccccc3)C(=O)C21` (stereo not given), 2.29%.

For the compound `O=C(COC(=O)C1c2ccccc2Oc2ccccc21)Nc1ccc2c(c1)OCO2`, the max response came to 8.54%.

For `Cc1cnc(NC(=O)c2ccc3c(c2)C(=O)N(Cc2ccco2)C3=O)s1`, the max response was -10.7%.

As to `COc1cccc(C2CC(c3ccccc3OC)n3nc(N)nc3N2)c1` (stereo not given), the max response worked out at 6.01%.

Regarding `CCOc1ccc(N(CC(=O)NC(C)(C)C)S(=O)(=O)c2c(C)noc2C)cc1`, the max response came to 6.91%. Consider `Cc1ccc(S(=O)(=O)N2CCC(C(=O)NCCCN3CCCCCC3)CC2)cc1`, for which the max response is -4.36%. Under `Cn1cccc1Cc1nnc(SCC(N)=O)n1CCc1ccccc1` stands 3.14%; under `Cc1occc1-c1nnc(SCC(=O)NCc2ccc3c(c2)OCO3)n1CC(C)C`, 9.78%. With `Cc1ccc2nc(SCC(=O)O)nc(C)c2c1` the figure was 13%; with `Cc1ccccc1-c1nc(CN2CCC(C(=O)N3CCN(c4ccccn4)CC3)CC2)c(C)o1`, 17.1%.

Regarding `CCC(C)(C)n1nnnc1CN(Cc1ccco1)Cc1cc2cc3c(cc2[nH]c1=O)OCO3`, the max response was -12.1%.

Regarding `CC(=O)N1CCCc2cc(S(=O)(=O)N(CC(C)C)CC(C)C)ccc21`, the max response was 14.4%. As to `COc1ccc(CNc2nc(SC)n[nH]2)cc1OC`, the max response stood at 3.91%. With `CN1C(=O)N(C)C2(c3ccccc3)Nn3c(s/c(=C/c4ccco4)c3=O)=NC12c1ccccc1` (stereo not given) the figure was -0.854%.

As to `CCOC(=O)c1ccc(NC(=O)c2ccc(CN3CCOCC3)cc2)cc1`, the max response came out at 11%. Under `O=C1C=C(NCc2ccccc2)C2(CCCCC2)O1` stands 16.9%.
